Screening results: PubChem, several laboratories
SRC3 inh: human NCOA3 inhibition | Q9Y6Q9 | HEK293 GAL4-SRC3 luciferase reporter, luminescence | inhibition, % at 3.6 µM | 0.17% of 360,000 active | AID 588352;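 active = inhibition above a per-campaign cutoff, the mean of all compounds plus 3 SD, cut at about 60% in these data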;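 also: higher means less SRC3-driven luciferase light from the GAL4 reporter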
LRH-1 inv ag: NR5A2 inverse agonism in reporter assay. inhibition, % at 3.6 µM. O00482. HEK293T StAR-luciferase reporter, LRH-1 transfected, 24 h. 0.13% of 360,000 active;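 active = inhibition above the mean inhibition of all tested compounds plus 3 SD, cut at about 73% in these data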
EBV LMP1 NFkB: inhibitors of Epstein-Barr LMP1-induced NF-kappaB reporter; LMP1-induced NF-kappaB luciferase reporter cells, luminescence; inhibition, % at 12.5 µM; 0.69% of 350,000 active; in the data active = inhibition above about 41%
SRC2 inh: human SRC2 (NCOA2) inhibition | 0.17% of 370,000 active | inhibition, % at 9 µM | Q15596 | HEK293 GAL4-SRC2 luciferase reporter, luminescence | AID 651957;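 active = inhibition above the mean inhibition of all tested compounds plus 3 SD, set per campaign, cut at about 52% in these data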
NCOA1 inh: inhibits human SRC1 coactivator. Q15788. HEK293 GAL4-SRC1 luciferase reporter, luminescence. inhibition, % at 3.6 µM. 0.12% of 360,000 active. AID 588354;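 active = inhibition above the campaign mean plus 3 SD, with each screening campaign given its own cutoff, cut at about 60% in these data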
Large screens that a line does not name were inactive; ! = a repeat was not active. Only some compounds are listed: those with a hit (about 0.78% of all), similar ones and a draw of the others.

CCCC(=O)N1CCC(C(=O)NC2CCCc3ccccc32)CC1 (configuration not stated)	none (no result: SRC3 inh, LRH-1 inv ag, EBV LMP1 NFkB, NCOA1 inh)
CCCCC(=O)OCC(=O)C1(O)Cc2c(O)c3c(c(O)c2C(OC2CC(NC(=O)C(F)(F)F)C(O)C(C)O2)C1)C(=O)c1c(OC)cccc1C3=O (configuration not stated)	EBV LMP1 NFkB 48
COc1ccc(CN2C(=O)N3Cc4ccccc4C3CS2(=O)=O)cc1 (configuration not stated)	none (no result: SRC3 inh, LRH-1 inv ag, EBV LMP1 NFkB, NCOA1 inh)
O=C(NOCc1ccccc1)c1ccc(Cl)cc1	none
COc1cccc(NC(=O)C2CCCN2C(=O)NCc2ccccc2)c1 (configuration not stated)	none (no result: SRC3 inh, LRH-1 inv ag, EBV LMP1 NFkB, NCOA1 inh)
FC(F)(F)Oc1ccc(Cn2ccc3ccc(-c4ccc5ccn(Cc6ccccc6)c5c4)cc32)cc1	none (no result: SRC3 inh, LRH-1 inv ag, EBV LMP1 NFkB, NCOA1 inh)
Cc1cc(C)n(C2CCCCC2OC(=O)c2ccccc2F)n1 (configuration not stated)	EBV LMP1 NFkB 42
COC(=O)[C@]12C[C@H](CC(=O)NCc3ccc(C)o3)C(=O)N(Cc3ccc(Cl)cc3Cl)C1=C[C@H](C(C)(C)C)O[C@@H]2C	none (no result: SRC3 inh, LRH-1 inv ag, EBV LMP1 NFkB, NCOA1 inh)
COc1ccc(S[C@]2(C(=O)N(C)C)CC(=O)N(C(=O)C3CC3)[C@@H]2c2ccc(OC)cc2)cc1	none (no result: SRC3 inh, LRH-1 inv ag, EBV LMP1 NFkB, NCOA1 inh)
O=[N+]([O-])c1c(Nc2ccccc2O)cc(Cl)c2nonc12	EBV LMP1 NFkB 79
CN(C)CCCC1(c2ccc(F)cc2)OCc2cc(C#N)ccc21 (configuration not stated)	EBV LMP1 NFkB 54
COc1ccc(-c2cc(N)n(CCC#N)n2)c(OC)c1	none
C#Cc1cccc(OCC(C)CN2CCC(C(O)(c3ccccc3)c3ccccc3)CC2)c1 (configuration not stated)	none (no result: SRC3 inh, LRH-1 inv ag, EBV LMP1 NFkB, NCOA1 inh)
CCCC[C@H]1C2CC(OC(=O)Nc3ccccc3Cl)C(C2)[C@H]2CCCCN21 (some centres not stated)	none (no result: SRC3 inh, LRH-1 inv ag, EBV LMP1 NFkB, NCOA1 inh)
COC(=O)[C@]12C[C@H](CC(=O)NCc3cccs3)C(=O)N(CCC3=CCCCC3)C1=C[C@H](C(C)(C)C)O[C@@H]2C	none (no result: SRC3 inh, LRH-1 inv ag, EBV LMP1 NFkB, NCOA1 inh)
Cn1cccc1/C=N/n1c(-c2ccc(Cl)cc2Cl)n[nH]c1=S	EBV LMP1 NFkB 84
Nc1[nH]c(C(=O)c2ccccc2)c(-c2ccc(Cl)c(F)c2)c1C(=O)c1c[nH]c2ccccc12	none (no result: SRC3 inh, LRH-1 inv ag, EBV LMP1 NFkB, NCOA1 inh)
CCC(C)(C)c1ccc(OCCCC[n+]2cccc(C)c2C)c(C(C)(C)CC)c1	SRC3 inh 65.1, LRH-1 inv ag 79.0
O=C(Nc1nnc(C23CC4CC(CC(C4)C2)C3)s1)c1ccco1	none
NC(=O)OCC(COC(N)=O)c1ccccc1	EBV LMP1 NFkB 68!
CN(C)CC(=O)N[C@@H]1C[C@@H]2O[C@@H](CO)CC[C@@H]2O[C@@H]1CCc1ccc(C2=CCCCC2)cc1	none (no result: SRC3 inh, LRH-1 inv ag, EBV LMP1 NFkB, NCOA1 inh)
CCC(Oc1ccccc1)C(=O)NC1CCCCCC1 (configuration not stated)	none
Cc1ccnc(NC(=O)CCCOc2cc(=O)n(C)c3ccccc23)c1	LRH-1 inv ag 74
O=C(C1=NN[C@@H]2C(=O)N(c3cccc(C(F)(F)F)c3)C(=O)[C@H]12)c1ccc2ccccc2n1	SRC2 inh 59
O=C(c1ccc([N+](=O)[O-])cc1)N1CCSC1c1ccccc1Cl (configuration not stated)	none
COc1ccc(C2SCCN2C(=O)c2ccc([N+](=O)[O-])cc2)cc1 (configuration not stated)	EBV LMP1 NFkB 42
CCCCN(C)C(=O)CN1C(=O)C2CCCCN2C(=O)c2ccccc21 (configuration not stated)	none (no result: SRC3 inh, LRH-1 inv ag, EBV LMP1 NFkB, NCOA1 inh)
CCOc1ccccc1C(=O)N1CCC(Oc2cccnc2)CC1	none (no result: SRC3 inh, LRH-1 inv ag, EBV LMP1 NFkB, NCOA1 inh)
O=c1c2cnn(-c3ccccc3)c2nc(-c2cccs2)n1-c1cccc(Cl)c1	none
CCC(C)(C)C1CCc2[nH]nc(C(=O)NC3CCCC3)c2C1 (configuration not stated)	none
CC(C)(C)c1cc(C(=O)NNC(=O)Nc2cccc(Cl)c2)n(Cc2ccccc2)n1	EBV LMP1 NFkB 53.0
O=C(Cn1ncc(Cl)c(Cl)c1=O)NCC1CCCCC1	EBV LMP1 NFkB 86
COC[C@@H]1CCCN1c1cccc2c1S(=O)(=O)N(C1CC1)CC[C@@H](C)O2	none (no result: SRC3 inh, LRH-1 inv ag, EBV LMP1 NFkB, NCOA1 inh)
O=C(Nc1ccc(F)c(F)c1)C1CCCCC1	EBV LMP1 NFkB 49
O=c1c2ccccc2cnn1-c1nc2ccccc2[nH]1	SRC3 inh 64.9, EBV LMP1 NFkB 85.0, SRC2 inh 82.8, NCOA1 inh 69.6
COc1ccc(-n2cnc3c(cnn3CCC#N)c2=N)cc1	EBV LMP1 NFkB 85
Cc1ccc2nc(-c3ccc(NC(=O)CSc4nnc(Cc5cccs5)n4C)cc3)sc2c1	none (no result: SRC3 inh, LRH-1 inv ag, EBV LMP1 NFkB, NCOA1 inh)
COC(=O)[C@H](C(C)C)N1CCc2nnn(CC3CCCCC3)c2-c2cc(F)ccc2S1(=O)=O	none (no result: SRC3 inh, LRH-1 inv ag, EBV LMP1 NFkB, NCOA1 inh)
C(=NN1CCCCCC1)c1ccc2ccccc2n1	SRC3 inh 90, LRH-1 inv ag 91, EBV LMP1 NFkB 84, SRC2 inh 84, NCOA1 inh 88
COC(=O)[C@]1(CNS(=O)(=O)c2ccc(F)cc2)CC(=O)N(C)[C@@H]1c1ccccc1	none (no result: SRC3 inh, LRH-1 inv ag, EBV LMP1 NFkB, NCOA1 inh)
C=CCn1c(SCC(=O)c2ccc(CNC(C)=O)o2)nc2ccccc2c1=O	EBV LMP1 NFkB 82
Cc1ccc(S(=O)(=O)N2CCN(C(=O)CSc3nnnn3C)C2)cc1	EBV LMP1 NFkB 62
COc1cc(-c2nc(C(=O)NCC3CCCO3)cc3c2[nH]c2ccccc23)cc(OC)c1OC (configuration not stated)	EBV LMP1 NFkB 92
COc1ccc(-c2cc(C(F)(F)F)n3nc(C(=O)N4CCOCC4)nc3n2)cc1	EBV LMP1 NFkB 44
CCOC(=O)N(C)[C@H]1C[C@H]2c3[nH]c4c(-c5ccc6c(c5)OCO6)cccc4c3CCN2C(=O)[C@H]1[C@H](C)O	none (no result: SRC3 inh, LRH-1 inv ag, EBV LMP1 NFkB, NCOA1 inh)
COc1ccc(-c2ccc3c(c2)S(=O)(=O)c2cccc(C(=O)NCc4cccc(OC(F)(F)F)c4)c2C3=O)cc1OC	none (no result: SRC2 inh)
CC[C@H](CCCc1ccccc1OC)CCS(=O)(=O)N(C)C	none (no result: SRC3 inh, LRH-1 inv ag, EBV LMP1 NFkB, NCOA1 inh)
CCCCCCCCCCn1c2c(c(=N)c3c1CCC3)CCC2	SRC3 inh 78.6, LRH-1 inv ag 96.4, EBV LMP1 NFkB inconclusive, NCOA1 inh 69.6
COC(=O)[C@H]1C[C@@]2(N3CCCC3)c3ccccc3N(C(=O)OC(C)(C)C)[C@H]2N1C(=O)OC(C)(C)C	none (no result: SRC3 inh, LRH-1 inv ag, EBV LMP1 NFkB, NCOA1 inh)
CC(C)(C)c1ccc(-c2nnc3n2N=C(c2ccc(-c4ccccc4)cc2)CS3)cc1	none (no result: SRC3 inh, LRH-1 inv ag, EBV LMP1 NFkB, NCOA1 inh)
COc1ccc(-n2ncc3c(N4CCCCC4)ncnc32)cc1	SRC3 inh 67, EBV LMP1 NFkB 76, NCOA1 inh 64 (no result: SRC2 inh)
Cc1ccc(Nc2nc3c(c(=O)[nH]2)CCCC3)cc1	none
CCN(CC)c1ccc(/C=N/Nc2nc3ccccc3[nH]2)c(O)c1	EBV LMP1 NFkB 55
COc1ccccc1C1(CC(=O)O)CCOC(C)(C)C1 (configuration not stated)	EBV LMP1 NFkB 68
Cc1cnc(C(=O)OC(C)C(=O)Nc2ccc(Oc3ccccc3)cc2)cn1 (configuration not stated)	EBV LMP1 NFkB 71
CC(C(=O)Nc1ccc(C(F)(F)F)cc1)N(C)CC(=O)N1CCN(Cc2ccccc2)CC1 (configuration not stated)	none
C[C@H](O)[C@@H]1CN2CCc3c([nH]c4c(-c5ccc6c(c5)OCO6)cccc34)[C@@H]2C[C@@H]1N(C)C(=O)NC1CCCCC1	none (no result: SRC3 inh, LRH-1 inv ag, EBV LMP1 NFkB, NCOA1 inh)
O=C(CCl)Nc1cc(SCC(O)CO)cc([N+](=O)[O-])c1 (configuration not stated)	SRC3 inh 70, LRH-1 inv ag 87, SRC2 inh 69
Cc1cnc(C(=O)OCC(=O)Nc2ccc(Oc3ccccc3)cc2)cn1	none
